# In paper PMC7862700, “An all-to-all approach to the identification of sequence-specific readers for epigenetic DNA modifications on cytosine”:
# How the values were obtained:
# Test in all cases: DAPPL (digital affinity profiling via proximity ligation, sequencing); 10 mM Tris-HCl pH 7.5, 50 mM NaCl, 1 mM DTT, 4% glycerol, room temperature, 30 min; GST-TFs on glutathione beads, 16-mer random dsDNA library, 0.1% formaldehyde crosslink after washing; high values mean tight binding
# FEV = molecular target: T1, FEV (Homo sapiens, UniProt Q99581 1-238); conditions: protein: recombinant; tags: N-terminal GST; dsDNA, one strand shown
# T1 sequence: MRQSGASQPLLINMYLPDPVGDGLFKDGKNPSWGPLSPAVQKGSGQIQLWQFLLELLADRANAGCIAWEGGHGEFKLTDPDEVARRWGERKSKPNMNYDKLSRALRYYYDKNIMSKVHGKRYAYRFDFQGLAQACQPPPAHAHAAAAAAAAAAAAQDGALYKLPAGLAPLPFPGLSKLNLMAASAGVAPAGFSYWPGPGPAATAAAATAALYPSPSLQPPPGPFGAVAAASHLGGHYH
# How it was run: (§1)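 Human transcription factors were made in yeast as GST fusions, captured on glutathione beads and barcoded with DNA. With a tag-only sample included, the pool was incubated with 200 nmole of a random double-stranded 16-mer DNA library in Tris/NaCl/DTT/glycerol buffer at room temperature for 30 min, then crosslinked with 0.1% formaldehyde after washing, ligated by proximity, amplified and sequenced. For binding signal, each hexamer's read frequency for a factor is divided by its frequency for the tag-only sample.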
# ETV5 = ETV5 (Homo sapiens, UniProt P41161 1-510); conditions: protein: recombinant; tags: N-terminal GST; dsDNA, one strand shown
# How it was run: as §1
# HSF1 = HSF1 (Homo sapiens, UniProt Q00613 1-529); conditions: protein: recombinant; tags: N-terminal GST; chain copies: 3; dsDNA, one strand shown
# How it was run: as §1
# SPIC = molecular target: T2, SPIC (Homo sapiens, UniProt Q8N5J4 1-248); conditions: protein: recombinant; tags: N-terminal GST; dsDNA, one strand shown
# T2 sequence: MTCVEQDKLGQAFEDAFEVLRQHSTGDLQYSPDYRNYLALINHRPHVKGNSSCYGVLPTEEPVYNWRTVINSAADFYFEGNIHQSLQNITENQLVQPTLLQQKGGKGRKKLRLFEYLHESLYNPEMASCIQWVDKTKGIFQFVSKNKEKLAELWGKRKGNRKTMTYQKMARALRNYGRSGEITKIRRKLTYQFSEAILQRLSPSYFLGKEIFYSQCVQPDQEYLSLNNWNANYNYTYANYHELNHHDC
# How it was run: as §1
# ELF4 = ELF4 (Homo sapiens, UniProt Q99607 1-663); conditions: protein: recombinant; tags: N-terminal GST; dsDNA, one strand shown
# How it was run: as §1
# ELK4 = molecular target: T3, ELK4 (Homo sapiens, UniProt P28324-2 1-405); conditions: protein: recombinant; tags: N-terminal GST; dsDNA, one strand shown
# T3 sequence: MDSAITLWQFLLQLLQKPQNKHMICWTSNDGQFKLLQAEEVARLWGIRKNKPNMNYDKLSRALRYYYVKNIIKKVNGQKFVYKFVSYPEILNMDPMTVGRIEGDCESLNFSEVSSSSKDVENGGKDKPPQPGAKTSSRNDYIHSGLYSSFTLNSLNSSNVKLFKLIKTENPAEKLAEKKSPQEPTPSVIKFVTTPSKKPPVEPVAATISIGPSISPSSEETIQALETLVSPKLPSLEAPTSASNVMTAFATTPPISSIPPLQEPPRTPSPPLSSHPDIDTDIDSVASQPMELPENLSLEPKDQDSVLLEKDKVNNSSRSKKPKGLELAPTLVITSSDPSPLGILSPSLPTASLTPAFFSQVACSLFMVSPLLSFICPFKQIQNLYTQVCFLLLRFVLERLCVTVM
# How it was run: as §1
# ETV2 = molecular target: T4, ETV2 (Homo sapiens, UniProt O00321 1-342); conditions: protein: recombinant; tags: N-terminal GST; dsDNA, one strand shown
# T4 sequence: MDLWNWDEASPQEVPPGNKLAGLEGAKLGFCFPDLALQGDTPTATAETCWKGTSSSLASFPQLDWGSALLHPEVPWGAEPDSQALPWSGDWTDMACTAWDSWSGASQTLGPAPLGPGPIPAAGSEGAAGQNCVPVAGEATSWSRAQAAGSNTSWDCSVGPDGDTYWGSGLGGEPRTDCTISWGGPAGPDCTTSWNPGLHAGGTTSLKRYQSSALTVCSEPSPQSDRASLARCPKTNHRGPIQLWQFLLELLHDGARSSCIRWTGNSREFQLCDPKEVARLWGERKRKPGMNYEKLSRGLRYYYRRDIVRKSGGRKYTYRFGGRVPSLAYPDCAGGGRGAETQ
# How it was run: as §1
# ELF3 = molecular target: T5, ELF3 (Homo sapiens, UniProt P78545 1-371); conditions: protein: recombinant; tags: N-terminal GST; dsDNA, one strand shown
# T5 sequence: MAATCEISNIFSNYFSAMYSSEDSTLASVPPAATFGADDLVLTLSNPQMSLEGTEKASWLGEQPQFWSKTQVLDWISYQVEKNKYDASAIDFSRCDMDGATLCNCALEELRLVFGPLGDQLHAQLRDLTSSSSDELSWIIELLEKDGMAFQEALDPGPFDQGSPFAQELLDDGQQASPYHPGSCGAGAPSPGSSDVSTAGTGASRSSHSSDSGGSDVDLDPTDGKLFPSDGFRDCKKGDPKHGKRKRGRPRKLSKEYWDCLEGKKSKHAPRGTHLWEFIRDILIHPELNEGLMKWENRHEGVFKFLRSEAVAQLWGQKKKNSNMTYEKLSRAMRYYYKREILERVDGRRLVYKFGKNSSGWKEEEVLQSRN
# How it was run: as §1
# CRX = CRX (Homo sapiens, UniProt O43186 1-299); conditions: protein: recombinant; tags: N-terminal GST; dsDNA, one strand shown
# How it was run: as §1
# ETV1 = ETV1 (Homo sapiens, UniProt P50549 1-477); conditions: protein: recombinant; tags: N-terminal GST; dsDNA, one strand shown
# How it was run: as §1
# ERF = molecular target: T6, ERF (Homo sapiens, UniProt P50548 1-548); conditions: protein: recombinant; tags: N-terminal GST; dsDNA, one strand shown
# T6 sequence: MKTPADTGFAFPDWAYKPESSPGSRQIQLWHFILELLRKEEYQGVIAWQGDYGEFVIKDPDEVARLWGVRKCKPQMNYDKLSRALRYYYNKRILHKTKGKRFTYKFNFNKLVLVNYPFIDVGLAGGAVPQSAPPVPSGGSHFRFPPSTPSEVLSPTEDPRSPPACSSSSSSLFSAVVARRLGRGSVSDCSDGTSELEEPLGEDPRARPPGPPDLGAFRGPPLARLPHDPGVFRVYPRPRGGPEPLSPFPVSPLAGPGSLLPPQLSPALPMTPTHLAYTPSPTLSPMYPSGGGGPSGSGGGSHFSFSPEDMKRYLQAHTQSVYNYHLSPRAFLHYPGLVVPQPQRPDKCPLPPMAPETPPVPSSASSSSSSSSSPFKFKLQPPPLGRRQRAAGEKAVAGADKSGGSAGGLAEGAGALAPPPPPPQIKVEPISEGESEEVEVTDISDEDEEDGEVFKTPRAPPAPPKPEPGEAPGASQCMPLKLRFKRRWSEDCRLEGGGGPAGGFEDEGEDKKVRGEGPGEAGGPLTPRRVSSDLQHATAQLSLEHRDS
# How it was run: as §1
# ETV3L = molecular target: T7, ETV3L (Homo sapiens, UniProt Q6ZN32 1-361); conditions: protein: recombinant; tags: N-terminal GST; dsDNA, one strand shown
# T7 sequence: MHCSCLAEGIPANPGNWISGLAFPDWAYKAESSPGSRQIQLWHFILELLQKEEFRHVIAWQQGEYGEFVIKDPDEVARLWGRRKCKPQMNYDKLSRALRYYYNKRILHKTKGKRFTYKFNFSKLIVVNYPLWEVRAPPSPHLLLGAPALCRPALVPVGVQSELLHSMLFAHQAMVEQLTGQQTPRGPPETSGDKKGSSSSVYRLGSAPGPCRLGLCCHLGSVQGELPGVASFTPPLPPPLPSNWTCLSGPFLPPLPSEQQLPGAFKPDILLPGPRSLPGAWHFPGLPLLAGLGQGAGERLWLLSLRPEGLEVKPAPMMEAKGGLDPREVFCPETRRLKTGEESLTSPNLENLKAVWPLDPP
# How it was run: as §1
# ETS2 = molecular target: T8, ETS2 (Homo sapiens, UniProt P15036 1-469); conditions: protein: recombinant; tags: N-terminal GST; dsDNA, one strand shown
# T8 sequence: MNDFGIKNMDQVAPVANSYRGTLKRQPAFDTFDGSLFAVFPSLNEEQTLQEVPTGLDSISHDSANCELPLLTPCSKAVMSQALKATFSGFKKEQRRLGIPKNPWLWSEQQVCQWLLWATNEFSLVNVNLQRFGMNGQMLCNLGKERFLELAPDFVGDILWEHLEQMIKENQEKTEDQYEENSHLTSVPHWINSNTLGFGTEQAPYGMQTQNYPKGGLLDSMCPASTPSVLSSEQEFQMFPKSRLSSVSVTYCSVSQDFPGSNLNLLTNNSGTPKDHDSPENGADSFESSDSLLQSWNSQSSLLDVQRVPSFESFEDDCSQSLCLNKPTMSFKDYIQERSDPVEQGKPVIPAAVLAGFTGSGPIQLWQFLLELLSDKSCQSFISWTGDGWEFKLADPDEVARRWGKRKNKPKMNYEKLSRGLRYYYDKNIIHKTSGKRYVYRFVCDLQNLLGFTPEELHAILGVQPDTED
# How it was run: as §1
# SPDEF = molecular target: T9, SPDEF (Homo sapiens, UniProt O95238 1-335); conditions: protein: recombinant; tags: N-terminal GST; dsDNA, one strand shown
# T9 sequence: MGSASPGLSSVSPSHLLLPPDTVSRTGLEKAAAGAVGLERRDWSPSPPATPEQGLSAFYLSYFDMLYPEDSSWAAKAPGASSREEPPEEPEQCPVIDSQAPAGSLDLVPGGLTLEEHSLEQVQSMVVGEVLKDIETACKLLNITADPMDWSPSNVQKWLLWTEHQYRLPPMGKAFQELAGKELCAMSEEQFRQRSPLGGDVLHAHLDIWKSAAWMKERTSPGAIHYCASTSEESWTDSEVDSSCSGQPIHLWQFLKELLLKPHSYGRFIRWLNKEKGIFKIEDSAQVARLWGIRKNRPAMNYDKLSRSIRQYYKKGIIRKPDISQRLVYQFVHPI
# How it was run: as §1
# ETV7 = molecular target: T10, ETV7 (Homo sapiens, UniProt Q9Y603 1-341); conditions: protein: recombinant; tags: N-terminal GST; dsDNA, one strand shown
# T10 sequence: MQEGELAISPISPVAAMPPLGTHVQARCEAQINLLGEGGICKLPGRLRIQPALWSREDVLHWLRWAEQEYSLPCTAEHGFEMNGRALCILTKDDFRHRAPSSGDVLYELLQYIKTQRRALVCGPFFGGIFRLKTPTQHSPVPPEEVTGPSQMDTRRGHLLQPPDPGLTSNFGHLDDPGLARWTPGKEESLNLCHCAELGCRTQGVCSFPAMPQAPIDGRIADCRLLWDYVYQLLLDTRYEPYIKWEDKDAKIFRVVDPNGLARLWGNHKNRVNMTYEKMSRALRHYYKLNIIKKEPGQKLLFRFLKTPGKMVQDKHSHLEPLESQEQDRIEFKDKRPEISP
# How it was run: as §1
# ELF5 = molecular target: T11, ELF5 (Homo sapiens, UniProt Q9UKW6-2 1-255); conditions: protein: recombinant; tags: N-terminal GST; dsDNA, one strand shown
# T11 sequence: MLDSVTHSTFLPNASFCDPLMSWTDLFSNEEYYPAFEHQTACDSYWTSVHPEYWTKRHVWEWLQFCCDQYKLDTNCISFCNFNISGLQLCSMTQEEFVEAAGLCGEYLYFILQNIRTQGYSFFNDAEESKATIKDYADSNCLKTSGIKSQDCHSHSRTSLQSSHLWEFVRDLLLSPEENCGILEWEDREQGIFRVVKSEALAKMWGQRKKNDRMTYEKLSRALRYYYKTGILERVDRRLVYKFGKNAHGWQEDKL
# How it was run: as §1
# ETV3 = molecular target: T12, ETV3 (Homo sapiens, UniProt P41162-2 1-143); conditions: protein: recombinant; tags: N-terminal GST; dsDNA, one strand shown
# T12 sequence: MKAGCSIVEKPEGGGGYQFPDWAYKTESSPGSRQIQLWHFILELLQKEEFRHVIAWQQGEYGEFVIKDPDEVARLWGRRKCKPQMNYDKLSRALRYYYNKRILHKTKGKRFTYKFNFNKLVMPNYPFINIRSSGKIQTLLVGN
# How it was run: as §1
# ETV6 = ETV6 (Homo sapiens, UniProt P41212 1-452); conditions: protein: recombinant; tags: N-terminal GST; dsDNA, one strand shown
# How it was run: as §1
# HSF1, sequence (Q00613 whole entry): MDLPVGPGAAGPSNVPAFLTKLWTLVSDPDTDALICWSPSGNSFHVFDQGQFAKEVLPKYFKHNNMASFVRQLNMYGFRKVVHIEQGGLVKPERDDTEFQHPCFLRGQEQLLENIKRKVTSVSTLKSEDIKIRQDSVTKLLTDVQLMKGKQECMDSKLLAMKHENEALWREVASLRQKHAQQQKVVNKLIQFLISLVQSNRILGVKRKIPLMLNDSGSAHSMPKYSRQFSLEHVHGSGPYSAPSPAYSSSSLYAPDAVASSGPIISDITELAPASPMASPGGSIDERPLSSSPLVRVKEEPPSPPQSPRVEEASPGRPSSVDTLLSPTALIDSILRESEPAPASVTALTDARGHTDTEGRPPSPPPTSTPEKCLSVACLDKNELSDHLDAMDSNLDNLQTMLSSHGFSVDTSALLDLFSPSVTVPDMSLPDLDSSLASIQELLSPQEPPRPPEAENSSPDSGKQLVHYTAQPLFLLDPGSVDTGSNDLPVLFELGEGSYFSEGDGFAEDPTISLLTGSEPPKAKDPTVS
# ETV6, sequence (P41212 whole entry): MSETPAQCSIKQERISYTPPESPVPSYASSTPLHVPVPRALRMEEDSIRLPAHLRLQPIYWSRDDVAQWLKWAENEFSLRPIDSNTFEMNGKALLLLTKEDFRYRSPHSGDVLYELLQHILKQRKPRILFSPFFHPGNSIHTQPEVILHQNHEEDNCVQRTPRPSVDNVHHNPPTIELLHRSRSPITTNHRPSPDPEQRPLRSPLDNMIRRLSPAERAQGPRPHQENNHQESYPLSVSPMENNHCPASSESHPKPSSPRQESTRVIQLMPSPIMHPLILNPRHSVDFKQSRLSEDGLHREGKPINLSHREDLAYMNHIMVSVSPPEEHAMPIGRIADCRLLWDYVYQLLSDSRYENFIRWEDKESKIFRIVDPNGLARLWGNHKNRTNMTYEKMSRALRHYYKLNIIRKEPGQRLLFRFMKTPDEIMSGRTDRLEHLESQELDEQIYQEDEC
# CRX, sequence (O43186 whole entry): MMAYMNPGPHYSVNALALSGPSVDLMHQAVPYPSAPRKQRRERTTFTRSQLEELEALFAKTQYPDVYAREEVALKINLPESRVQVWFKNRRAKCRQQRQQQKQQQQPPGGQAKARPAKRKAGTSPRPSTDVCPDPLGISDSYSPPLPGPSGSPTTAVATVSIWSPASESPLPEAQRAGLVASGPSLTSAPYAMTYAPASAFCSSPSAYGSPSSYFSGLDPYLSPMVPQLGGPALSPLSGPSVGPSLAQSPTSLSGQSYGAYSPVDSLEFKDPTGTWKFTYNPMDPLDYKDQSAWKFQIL
# ETV1, sequence (P50549 whole entry): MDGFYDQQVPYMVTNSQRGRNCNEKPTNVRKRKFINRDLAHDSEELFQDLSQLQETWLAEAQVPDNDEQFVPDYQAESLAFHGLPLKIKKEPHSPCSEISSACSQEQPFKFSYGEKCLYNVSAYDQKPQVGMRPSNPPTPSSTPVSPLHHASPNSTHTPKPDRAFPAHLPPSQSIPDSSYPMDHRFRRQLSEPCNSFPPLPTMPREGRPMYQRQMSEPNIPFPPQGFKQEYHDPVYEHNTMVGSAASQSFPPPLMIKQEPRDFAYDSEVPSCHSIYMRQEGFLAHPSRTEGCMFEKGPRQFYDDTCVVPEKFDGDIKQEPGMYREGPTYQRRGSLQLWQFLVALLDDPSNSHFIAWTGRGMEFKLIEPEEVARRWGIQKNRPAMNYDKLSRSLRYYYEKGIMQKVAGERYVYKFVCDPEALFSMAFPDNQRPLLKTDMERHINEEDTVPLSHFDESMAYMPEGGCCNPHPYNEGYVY
# ELF4, sequence (Q99607 whole entry): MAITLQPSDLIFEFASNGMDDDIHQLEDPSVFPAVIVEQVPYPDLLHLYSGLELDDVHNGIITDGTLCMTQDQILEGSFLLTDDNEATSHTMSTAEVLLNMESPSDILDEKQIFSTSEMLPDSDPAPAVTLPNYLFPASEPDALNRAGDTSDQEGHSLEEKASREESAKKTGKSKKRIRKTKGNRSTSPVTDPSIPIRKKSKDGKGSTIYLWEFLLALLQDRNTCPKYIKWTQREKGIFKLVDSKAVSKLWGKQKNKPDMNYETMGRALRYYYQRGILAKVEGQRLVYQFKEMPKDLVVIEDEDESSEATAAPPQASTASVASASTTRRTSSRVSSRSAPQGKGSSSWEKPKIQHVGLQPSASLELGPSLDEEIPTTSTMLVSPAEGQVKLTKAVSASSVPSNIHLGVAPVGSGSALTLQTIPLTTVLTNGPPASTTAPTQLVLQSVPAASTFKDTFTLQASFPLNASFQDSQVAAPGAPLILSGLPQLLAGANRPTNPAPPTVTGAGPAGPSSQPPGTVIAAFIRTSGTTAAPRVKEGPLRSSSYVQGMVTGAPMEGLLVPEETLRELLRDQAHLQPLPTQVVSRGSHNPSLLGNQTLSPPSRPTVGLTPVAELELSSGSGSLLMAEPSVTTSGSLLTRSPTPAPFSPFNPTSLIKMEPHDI
# ETV5, sequence (P41161 whole entry): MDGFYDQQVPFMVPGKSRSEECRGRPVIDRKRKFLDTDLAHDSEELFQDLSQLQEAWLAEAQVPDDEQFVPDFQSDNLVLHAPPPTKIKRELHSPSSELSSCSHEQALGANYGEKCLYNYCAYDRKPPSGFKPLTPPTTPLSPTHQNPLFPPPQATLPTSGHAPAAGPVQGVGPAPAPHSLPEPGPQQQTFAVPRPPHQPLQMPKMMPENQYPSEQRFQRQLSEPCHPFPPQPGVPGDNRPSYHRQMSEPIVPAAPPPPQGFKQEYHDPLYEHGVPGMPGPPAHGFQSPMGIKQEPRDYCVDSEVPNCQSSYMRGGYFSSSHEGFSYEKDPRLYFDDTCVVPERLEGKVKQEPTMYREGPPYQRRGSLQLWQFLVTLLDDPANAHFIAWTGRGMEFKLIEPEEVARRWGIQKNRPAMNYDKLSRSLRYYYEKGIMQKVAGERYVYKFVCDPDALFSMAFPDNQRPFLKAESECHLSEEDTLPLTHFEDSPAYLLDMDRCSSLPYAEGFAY
sequence,measurement,setting,value
GGCCTT,binding signal,FEV,"1.14 fold enrichment (6-mer frequency, TF over GST control)"
same,binding signal,ETV5,"1.16 fold enrichment (6-mer frequency, TF over GST control)"
same,binding signal,HSF1,"1.05 fold enrichment (6-mer frequency, TF over GST control)"
same,binding signal,SPIC,"1.16 fold enrichment (6-mer frequency, TF over GST control)"
same,binding signal,ELF4,"1.25 fold enrichment (6-mer frequency, TF over GST control)"
same,binding signal,ELK4,"1.09 fold enrichment (6-mer frequency, TF over GST control)"
same,binding signal,ETV2,"1.07 fold enrichment (6-mer frequency, TF over GST control)"
same,binding signal,ELF3,"1.15 fold enrichment (6-mer frequency, TF over GST control)"
same,binding signal,CRX,"1.02 fold enrichment (6-mer frequency, TF over GST control)"
same,binding signal,ETV1,"1.1 fold enrichment (6-mer frequency, TF over GST control)"
same,binding signal,ERF,"1.12 fold enrichment (6-mer frequency, TF over GST control)"
same,binding signal,ETV3L,"1.05 fold enrichment (6-mer frequency, TF over GST control)"
same,binding signal,ETS2,"1.09 fold enrichment (6-mer frequency, TF over GST control)"
same,binding signal,SPDEF,"1.06 fold enrichment (6-mer frequency, TF over GST control)"
same,binding signal,ETV7,"1.34 fold enrichment (6-mer frequency, TF over GST control)"
same,binding signal,ELF5,"1.06 fold enrichment (6-mer frequency, TF over GST control)"
same,binding signal,ETV3,"1.11 fold enrichment (6-mer frequency, TF over GST control)"
same,binding signal,ETV6,"1.04 fold enrichment (6-mer frequency, TF over GST control)"
